Consider 93 compounds from PubChem BioAssay AID652054 (National Center for Advancing Translational Sciences (NCATS), 2013).

Several values for one entry are separate records, joined by “and”; a condition that tells them apart may be missing. Equal entries are not always repeated. Hit rate of the full screen: of about 360,000 compounds, about 9,100 (2.5%) were called active. Another 4% or so got no clear call; they are omitted. The entries come from a sample that favours actives as a whole. Unmarked numbers belong to inactive results. Cut-off read from the data, not from the text of the source: active = max response below about -50%; inconclusive = no clear call, values can overlap the other calls; inactive = above that.
% is set by controls: 0 for no effect and ±100 for the full control effect.

D(3) dopamine receptor (Homo sapiens), sequence (P35462 whole entry, looked up): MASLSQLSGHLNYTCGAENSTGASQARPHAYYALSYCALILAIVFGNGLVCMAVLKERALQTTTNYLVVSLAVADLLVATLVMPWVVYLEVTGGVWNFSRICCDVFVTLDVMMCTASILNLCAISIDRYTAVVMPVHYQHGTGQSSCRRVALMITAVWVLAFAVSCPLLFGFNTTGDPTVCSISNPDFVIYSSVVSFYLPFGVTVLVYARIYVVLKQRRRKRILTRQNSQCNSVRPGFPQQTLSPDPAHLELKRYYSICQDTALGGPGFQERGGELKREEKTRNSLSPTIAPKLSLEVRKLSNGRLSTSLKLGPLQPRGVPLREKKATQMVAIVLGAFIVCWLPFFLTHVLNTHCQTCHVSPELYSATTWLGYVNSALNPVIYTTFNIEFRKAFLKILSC

The target of this experiment is D(3) dopamine receptor (Homo sapiens) (UniProt P35462). Put plainly: qHTS of D3 Dopamine Receptor Antagonist: qHTS. To be noted: D3R cells, DiscoveRx beta-arrestin luminescence, antagonist mode; hits give low values. In outline:
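Cells plated overnight at 1500 cells/well, then exposed to library compounds with dopamine controls for 90 minutes at 37 degrees C. DiscoveRx reagent added for 30–60 minutes at room temperature; luminescence read, quantitative HTS format.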
Take `COc1ccc(NC(=O)CCn2ccnc2)c(OC)c1`: the max response, negative = inhibition is -22.6%. On to `CCC(C)NCCOCCOc1ccc(Br)cc1C` (stereo not drawn), for which the max response, negative = inhibition is -71.5% (active). `COc1ccc(C(=O)N2CCC(C(=O)Nc3ccc(C)cc3)CC2)cc1`: the max response, negative = inhibition was 9.09%. To `COCC1CCN(C(=O)C2CCC(=O)N(Cc3cccc(C(F)(F)F)c3)C2)CC1` (stereo not drawn) belongs -5.12%; to `COc1ccc(C(c2nnnn2C2CCCCC2)N2CCN(c3ccccc3F)CC2)cc1` (stereo not drawn), -13.2%; to `CCN1C(=O)[C@H]2[C@@H](c3ccc(C(F)(F)F)cc3)N[C@]3(CCCN(Cc4ccc(Br)cc4)C3=O)[C@H]2C1=O`, 2.39%. Regarding `CC1(C(=O)Nc2ccc3c(c2)OCCO3)CCN1C(=O)Cc1cc(F)ccc1F` (stereo not drawn), the max response, negative = inhibition was 26.4%. To `CN(Cc1ccccc1)C(=O)c1cccc(C(=O)N(C)Cc2ccccc2)c1` belongs -13%; to `CCc1nc2c(OCc3ccc(C(=O)OC)cc3)cccn2c1N(C)C(=O)C(C)C`, -12.4%. Regarding `CCCNC(=O)C1(C)CCN(C(=O)c2ccc(F)cc2Cl)C1` (stereo not drawn), the max response, negative = inhibition is 1.43%. To `Cc1cccc(C(=O)C(O)(c2ccccc2)C2CCCCC2=O)c1` (stereo not drawn) belongs 6.43%. To `CC(O)(c1cccc(F)c1)c1nc(-c2ccc3c(c2)OCO3)cs1` (stereo not drawn) belongs -22.4%; to `CCOc1ccccc1C(=O)NC1CC2CCCC(C1)N2Cc1ccccc1` (stereo not drawn), -77.3% (active); to `Cc1ccccc1OS(=O)(=O)c1cccc([N+](=O)[O-])c1`, -14.2%. For `Cc1ccc(Cc2cnc(N)s2)o1` the value was -53.2% (active); for `Cc1ccc2nc(-c3ccccc3)c(CC3CCCCC3)n2c1`, -9.93%; for `CCc1nc2ccccc2c(C(=O)NCc2ccc(OC)cc2)c1C`, -8.59%. In the case of `O=C(NC(=S)N1CCN(Cc2ccccc2)CC1)c1ccccc1`, the max response, negative = inhibition was -1.99%.

Turning to `CO[C@@H]1CN(C)C(=O)c2cc(NC(=O)Nc3cc(F)ccc3F)ccc2OC[C@H](C)N(C(=O)c2ccccn2)C[C@@H]1C`, the max response, negative = inhibition is -21.4%. To `Cc1ccc(CC2CC(=O)N(c3ccc4c(c3)OCCO4)C2=O)cc1` (stereo not drawn) belongs 23.1%. To `CCCCCCCCNS(=O)(=O)CCNC1CCCCC1` belongs -69.1% (active); to `Cc1cc(=O)c2ccc(NC(=O)c3ccccc3)cc2[nH]1`, 13.3%. For `COc1ccc(-c2ccc(C(=O)NC(C)C)c3occc23)c(C)c1` the value was 19.9%. Turning to `COc1ccc(C(=O)NC2=NCCS2)c(OC)c1`, the max response, negative = inhibition is 5.28%. To `CCCCn1nnnc1C(c1cc2ccccc2o1)N(C)Cc1ccc(Cl)c(Cl)c1` (stereo not drawn) belongs 16.5%.

For the compound `CCOC(=O)C(=Cc1ccccc1OC)C(=O)OCC`, the max response, negative = inhibition is -20.5%.

Take `CCC(C)(C)n1nnnc1C(c1cccs1)N1CCN(Cc2ccccc2)CC1` (stereo not drawn): the max response, negative = inhibition was -56.8% (active).

For the compound `O=C(c1cccs1)N1C[C@H](n2cc(C3CC3)nn2)[C@@H](O)C[C@@H]1c1ccccc1`, the max response, negative = inhibition was -2.86%. For `FC(F)(F)C1CCCN(c2nsc3ccccc23)C1` (stereo not drawn) the value was -81.7% (active); for `CCCOc1ccc(F)cc1-c1cc(C(=O)NCc2ccc(F)cc2)[nH]n1`, -2.32%; for `COc1ccc(OC)c(NC(=O)c2sc3nc(C)cc(C)c3c2N)c1`, 22.5%. Regarding `Cc1cccc(C)c1OCCN1CCOCC1`, the max response, negative = inhibition was 21.2%. Take `CS(=O)(=O)c1cccc(-c2ccc3nncn3c2)c1`: the max response, negative = inhibition is -15.7%. For `CCC1Nc2ncnc(N3CCN(c4ccccc4)CC3)c2N(Cc2ccc(Cl)cc2)C1=O` (stereo not drawn), the max response, negative = inhibition was -73.8% (active). For `CN1CCC[C@@H]1CCO[C@](C)(c1ccccc1)c1ccc(Cl)cc1` the value was -107% (active); for `CCCNC(=O)C1(C)CCN(C(=O)c2ccccc2OC(F)(F)F)C1` (stereo not drawn), 7.72%; for `COc1cccc(CNc2nc(NCc3ccccc3OC)nc3ccsc23)c1`, 31.6%. For `CCc1nn(CCCN2CCN(c3cccc(Cl)c3)CC2)c(=O)n1CCOc1ccccc1` the value was -77.2% (active) and -89.6% (active); for `CCN(CC)CCNC(=O)c1ccc(NC(=O)c2cc(-c3ccncc3)nc3ccccc23)cc1`, -11%. Consider `CN(c1ccc(C(=O)NCc2ccccn2)cc1)S(C)(=O)=O`, for which the max response, negative = inhibition was -116% (active). To `Nc1nc2c(ncn2[C@@H]2O[C@H](CNCc3ccc(OCCCN4CCOCC4)cc3)[C@@H](O)[C@H]2O)c(=O)[nH]1` belongs -3.82%. For `O=S1(=O)CC(N2CCN(c3ccccn3)CC2)CN1Cc1ccc(F)cc1` (stereo not drawn) the value was 7.7%; for `Cc1ccc(S(=O)(=O)n2nc(OC(=O)C(C)(C)C)cc2N)cc1`, -4.07%.

For `O=C(COC(=O)c1ccc(F)cc1)NCC1COc2ccccc2O1` (stereo not drawn), the max response, negative = inhibition was -19.4%. For `Cc1nonc1C(=O)N/N=C/c1ccc(O)cc1` the value was 20.2%.

In the case of `CC(=NNC(=S)N1CCCCCC1)c1ccccn1`, the max response, negative = inhibition is 18.7%.

As for `CC1(C(=O)NS(=O)(=O)c2cccc(OC(F)F)c2)CCN1C(=O)COc1ccc(Cl)cc1` (stereo not drawn), the max response, negative = inhibition is 0%. To `CCc1nnc(NC(=O)c2ccco2)s1` belongs -7.74%; to `OC(COc1ccccc1)CN1CCN(c2cccc(Cl)c2)CC1` (stereo not drawn), -51.8% (active). `CCCNC(=O)C[C@@H]1CC[C@@H]2[C@H](COC[C@H](O)CN2C(=O)c2cc(Cl)cc(Cl)c2)O1`: the max response, negative = inhibition was 13.7%. To `CCOC(=O)[C@]12CCC=C1N(CCC1=CCCCC1)C(=O)[C@H](CC(=O)NCc1ccc(C)o1)C2` belongs 16.1%; to `Cc1ccc(/C=N/NC(=O)COc2ccccc2-c2ccccc2)cc1`, 25.4%. As to `COC(=O)COc1ccc(S(=O)(=O)N2CCOCC2)cc1`, the max response, negative = inhibition is 20.2%. `Cc1ccc(C(=O)NC(=S)Nc2ccc3[nH]c(=O)[nH]c3c2)cc1C`: the max response, negative = inhibition was -9.59%. For `CC1(C(=O)NCc2cccc3ccccc23)CCN1Cc1ccc(-c2ccccc2)o1` (stereo not drawn) the value was 34.9%; for `C=CCN1CCN(c2ccncc2S(=O)(=O)N2CCN(C)CC2)CC1`, 26.6%.

As to `O=[N+]([O-])c1cc(Cl)cc(/C=N/NC(=S)Nc2cc(S(=O)(=O)N3CCOCC3)ccc2Cl)c1O`, the max response, negative = inhibition is -50.3% (active).

On to `COc1cccc(CN(C)CC(O)COC(c2ccccc2)c2ccccc2C)c1` (stereo not drawn), for which the max response, negative = inhibition was -10.2%. Turning to `Cc1ccc(CN2CC(N3CCC(Cc4ccccc4)CC3)CS2(=O)=O)cc1` (stereo not drawn), the max response, negative = inhibition is 6.13%. To `CC1Cc2[nH][nH]c(=O)c2C(C2CCCC2)O1` (stereo not drawn) belongs 0%; to `CCc1ccc(-c2nnn(Cc3nc4ccccc4s3)n2)cc1`, 12.9%.

Regarding `CC(=O)OCC(C)n1c(=O)c2ccccc2n1C(C)=O` (stereo not drawn), the max response, negative = inhibition was 0.665%. For `CC1(C(=O)Nc2cccc3c2CCCC3)CCN1C(=O)CCc1ccc(Cl)cc1Cl` (stereo not drawn) the value was 9.05%; for `O=CNc1cc(-c2ccc(C(=O)N3CCOCC3)cc2)cn2c(-c3ccc(F)cc3)cnc12`, -24.2%; for `COC(=O)[C@]12CCCCC=C1N(CCC1=CCCCC1)C(=O)[C@H](CC(=O)NCC1CCCCC1)C2`, 25.3%. Take `COC(=O)c1ccc2nc(-c3ccc(Cl)cc3)c(Cc3cccc(F)c3)n2c1`: the max response, negative = inhibition is 88.8%. `CN1CCN(CCCCOc2ccccc2-c2ccccc2)CC1`: the max response, negative = inhibition was -71% (active).

With `CN1CCN(CCCNC(=O)c2cc3c(=O)oc4ccccc4c3s2)CC1`, the max response, negative = inhibition is 0%. For `COc1ccc2c(c1OC)C(=O)OC2Nc1nc(-c2ccccc2)cs1` (stereo not drawn) the value was -73.2% (active); for `COc1ccccc1NC(=O)[C@H](COCc1ccccc1)NC(=O)OC(C)(C)C`, 13.5%; for `CS/C(=C\C(=O)c1ccco1)Nc1ccccc1Cl`, 0.757%. To `CC(CNC(=O)c1ccc(Br)o1)NC(=O)c1ccc(Br)o1` (stereo not drawn) belongs -72.7% (active); to `Cc1ccc(C(=O)NCC(=O)NC2CC2)cc1`, -5.92%. For `O=NN(CCCl)C(=O)NCCc1cccc[n+]1[O-]` the value was -1.68%; for `Nc1cc(=O)c2[nH]cnc2[nH]1`, 15.5%. For the compound `OCCC1CN(Cc2cccc(O)c2)CCN1CCc1ccccc1` (stereo not drawn), the max response, negative = inhibition is -52.7% (active). For `CO[C@@H]1CN(C)C(=O)c2cc(NC(=O)C3CC3)ccc2OC[C@H](C)N(C(=O)CN2CCOCC2)C[C@@H]1C` the value was -4.53%. For the compound `CCCNC(=O)c1cc(C2CCCCN2C(=O)OC)on1` (stereo not drawn), the max response, negative = inhibition was 0%. To `Cc1cc(NC(=O)CCN2CCN(Cc3ccccc3)CC2)ccc1Br` belongs -20.3%; to `Cc1ccc([C@H]2C[C@H](O)[C@@H](n3cc(COC(=O)c4ccccc4)nn3)CN2CC2CCCCC2)cc1`, 1.62%; to `CC1(C(=O)NCCc2c[nH]c3ccccc23)C=CC2(CCCCC2)N1C(=O)c1ccccc1` (stereo not drawn), 45.7%. For `CCOc1ccccc1NC(=O)NC1CCCCCCC1`, the max response, negative = inhibition was 0.28%.

`CC(=O)c1ccc(OCC(O)CN2CCN(S(=O)(=O)c3cccc(Br)c3)CC2)cc1` (stereo not drawn): the max response, negative = inhibition was 22%. Regarding `COc1ccc(/C(C)=N\NC(=O)c2ccc(-c3ccccc3)cc2)c(F)c1`, the max response, negative = inhibition is -25.6%. As to `COc1cccc(-c2nc(CS(=O)(=O)CC(=O)NCCc3ccc(OC)c(OC)c3)c(C)o2)c1`, the max response, negative = inhibition was 1.08%. Turning to `CC(C)N=C1CCCC1C(=S)SSC(=S)C1CCCC1=NC(C)C` (stereo not drawn), the max response, negative = inhibition was -68.8% (active). As to `COCc1cc(C)nc2sc(C(=O)NC3CCCCC3)c(N)c12`, the max response, negative = inhibition was -50.5% (active). For `Cc1cc(C)cc(NC(=O)C2CCCN2S(=O)(=O)c2cccc3cccnc23)c1` (stereo not drawn) the value was -1.4%; for `COc1ccc(S(=O)(=O)N[C@@H]2C=C[C@@H](CC(=O)N3CCc4ccccc4C3)O[C@@H]2CO)cc1`, -0.0851%; for `O=C1c2ccccc2C(c2nc3ccccc3[nH]2)N1c1ccccc1` (stereo not drawn), 6.4%.

For the compound `O=C1NC[C@H](CCCCN2CCN(CCc3ccccc3)C(=O)C2=O)N(CC2CCCCC2)C1=O`, the max response, negative = inhibition is 2.55%. With `CC(C)C[C@H]1CNC(=S)N1C[C@H]1CCCN1C[C@H](Cc1ccc(O)cc1)N1C[C@H](Cc2ccc(O)cc2)N(CC2CCCCC2)C1=S`, the max response, negative = inhibition is 4.99%.

For `Cc1c(C(=O)OC(C)C)sc(NC(=O)c2cccnc2)c1C#N`, the max response, negative = inhibition was -61.4% (active).
